This is part of a sample that, as a whole, favours compounds with a hit. Of some 83,000 tested, about 20% had one in any assay.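 In brief: 96-well plates, 48 h treatment, single concentration, percent growth endpoint.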 Unmarked numbers belong to inactive results. Activity calls are given as the source filed them. The calls were made as follows: active = growth percent below 10; inactive = the rest.
What was measured:
Assay in all cases: NCI-60 one-dose screen, 48 h (100 = growth as untreated, 0 = no growth, -100 = all killed)
NCI-H226 lung = conditions: 10 µM unless noted
NCI-H322M lung = conditions: 10 µM unless noted
NCI-H460 lung = conditions: 10 µM unless noted
HOP-92 NSCLC = conditions: 10 µM unless noted
NCI-H522 lung = conditions: 10 µM unless noted
786-0 renal = conditions: 10 µM unless noted
COLO 205 colon = conditions: 10 µM unless noted
DU-145 prostate = conditions: 10 µM unless noted
K-562 leukemia = conditions: 10 µM unless noted
MALME-3M melanoma = conditions: 10 µM unless noted
MDA-MB-231 breast = conditions: 10 µM unless noted
RXF 393 renal = conditions: 10 µM unless noted
SF-268 CNS = conditions: 10 µM unless noted
SF-295 CNS = conditions: 10 µM unless noted
SF-539 CNS = conditions: 10 µM unless noted
M14 melanoma = conditions: 10 µM unless noted
HOP-62 NSCLC = conditions: 10 µM unless noted
A549/ATCC NSCLC = conditions: 10 µM unless noted
UACC-257 melanoma = conditions: 10 µM

| Compound | growth (NCI-H226 lung) | growth (NCI-H322M lung) | growth (NCI-H460 lung) | growth (HOP-92 NSCLC) | growth (NCI-H522 lung) | growth (786-0 renal) | growth (COLO 205 colon) | growth (DU-145 prostate) | growth (K-562 leukemia) | growth (MALME-3M melanoma) | growth (MDA-MB-231 breast) | growth (RXF 393 renal) | growth (SF-268 CNS) | growth (SF-295 CNS) | growth (SF-539 CNS) | growth (M14 melanoma) | growth (HOP-62 NSCLC) | growth (A549/ATCC NSCLC) | growth (UACC-257 melanoma) |
| --- | --- | --- | --- | --- | --- | --- | --- | --- | --- | --- | --- | --- | --- | --- | --- | --- | --- | --- | --- |
| C=C1C(=O)O[C@H]2[C@H]1CC/C(Cn1cc(-c3ccccc3C(F)(F)F)nn1)=C\CC[C@@]1(C)O[C@@H]21 | -45.6% (active) | 81.6% | 49.1% | -70.4% (active) | -82.5% (active) | -81.2% (active) | -78.8% (active) | -95.4% (active) | -13% (active) | -59.3% (active) | -33.4% (active) | -72.3% (active) | -4.71% (active) | 58.8% | -74.9% (active) | -79.1% (active) | – | – | – |
| CC/C(=C(\c1ccc(O)cc1)c1ccc(OCCN(C)CCN(C)C(=O)CCC(=O)c2c(C)[nH]c(/C=C3\N=C(c4ccc[nH]4)C=C3OC)c2C)cc1)c1ccccc1 | 77% | 70.4% | 58.2% | 58.8% | 81.9% | 87.5% | 89.8% | 46.9% | 5.83% (active) | 55.4% | 9.16% (active) | 66.1% | 69.8% | 95.9% | 63.2% | 20.7% | 91.3% | 76.4% | 104% |
| O=C(CCC(=O)OC1CCCC1)OC1CCCC1 | 96.3% | 97% | 104% | 73.1% | 79.8% | 104% | 116% | 102% | 96% | 102% | 105% | 97.6% | 99.7% | 99.3% | 87.8% | 112% | 109% | 91.4% | 85.4% |
| NC(=O)c1cccc(N2Cc3ccccc3OC3=C2C(=O)c2c(O)ccc(O)c2C3=O)c1 | 0.769% (active) | 25.5% | -27.5% (active) | -91.8% (active) | -73.4% (active) | -80.5% (active) | -82.8% (active) | -96.4% (active) | -19.8% (active) | -82% (active) | -81.9% (active) | -73.1% (active) | -11.4% (active) | 45.4% | -49.3% (active) | -81% (active) | -42% (active) | – | – |
| COc1cc(Br)c(OC)cc1Br | 98.3% | 89.7% | 99.3% | 96.9% | 90.4% | 105% | 109% | 106% | 104% | 75.4% | 85.6% | 116% | 98.6% | 94.7% | 93.6% | 91.5% | 93.5% | 95.6% | – |
| C#CCN1C(=O)/C(=c2\sc3n(c2=O)NC2C(N=3)N(CC)C(=O)N2CC)c2ccccc21 (stereo not drawn) | 87.4% | 95.8% | 99.2% | 76.4% | 52.4% | 61.2% | 37.1% | 41% | 3.27% (active) | 51.5% | 69.9% | – | 75.5% | 86.7% | 38.7% | 80.7% | 80.9% | 85.6% | – |
| COc1ccc(S(=O)(=O)Nc2cc(/C=C\c3cc(OC)c(OC)c(OC)c3)cc(OC)c2OC)cc1OC | 66.6% | 55.2% | 11.4% | 43.3% | 37.4% | 18% | -47.4% (active) | 13.9% | 15.8% | 84.1% | 32.3% | -8.93% (active) | 38.4% | 8.39% (active) | -18.6% (active) | 2.52% (active) | 52.3% | 34% | 72% |
| CC(C)C[C@H](NC(=O)[C@H](Cc1ccccc1)n1ccc(N2CCCCC2)cc1=O)B(O)O | -68.7% (active) | 70.7% | 34.7% | -10.1% (active) | -7.97% (active) | 28% | 28.9% | 41.3% | 9.62% (active) | -23.8% (active) | -26.2% (active) | -54% (active) | -8.05% (active) | 7.12% (active) | -11.5% (active) | 12.5% | 13.1% | 19% | -16.9% (active) |
| COc1cc(/C=C2\C=C(c3ccc(F)cc3)N(Cc3ccccc3)C2=O)cc(OC)c1OC | 56.7% | 61.4% | 66.4% | 35% | 90.6% | 66.6% | 82.7% | 94.8% | 56.1% | 90.7% | 78.7% | 64.5% | 77.4% | 83.6% | 87% | 76.2% | 108% | 56.4% | 79.3% |
| Cc1cc(Nc2nc(C(=O)Nc3ccccc3)nc3ccccc23)n[nH]1 | 67.1% | 56.5% | 37.6% | 51.2% | 59% | 56.2% | 76% | 66.2% | 48.7% | 61.5% | 85.4% | – | 71% | 53.9% | 78.7% | 50.9% | 60% | 62.4% | 83% |
| CC(C)(C)c1ccc(S(=O)(=O)Oc2ccc3c4c(c(=O)oc3c2)CCCCC4)cc1 | 56.7% | 85.9% | 43.2% | 3.94% (active) | -14.1% (active) | 60.8% | 37.4% | 77.4% | 38.5% | 44% | 80.2% | 48.1% | 61.1% | 2.71% (active) | 42.7% | 39.4% | 85.2% | 59.3% | 48.9% |
| CCOc1ccc(/C=C/C=N/NC(N)=S)cc1 | 119% | 91.7% | 96% | 89.3% | 37.3% | 56% | 84.5% | 92.9% | 56% | 82% | 66.6% | -0.439% (active) | 92.1% | 96.7% | 74.3% | 95.7% | – | 86.1% | – |
| COc1cc(OC)c(C(=O)/C=C/c2cccc(C(F)(F)F)c2)c(OC)c1 | 25.1% | 13.2% | -1.87% (active) | 2.76% (active) | -31.8% (active) | 13.4% | 12.9% | 11.6% | 11.8% | 51.4% | 20.7% | -12.9% (active) | 14.7% | 17.4% | -0.21% (active) | 9.53% (active) | 18.7% | 6.1% (active) | 31.3% |
| O=C(Cc1n[nH]c(=O)c2ccccc12)OCc1c(Cl)cccc1Cl | 77.5% | 107% | 26.3% | 88.2% | 98.9% | 81.6% | 112% | 130% | 46.4% | 100% | 72.9% | 52.5% | 60.9% | 55.1% | 94.9% | 97.4% | 69.1% | 96.4% | – |
| CCCC1OC(c2ccc(C(C)C)cc2)OCC1CC (stereo not drawn) | – | 98% | 123% | 101% | 87.2% | – | 99.6% | 110% | 102% | 106% | 107% | 115% | 103% | 104% | 96.3% | – | 74% | 75.8% | – |
| COc1cc(C2C3=C(COC3=O)Nc3c2ccc2c3CCCC2)cc2c1OCO2 (stereo not drawn) | – | 47% | 3.74% (active) | 127% | -35.1% (active) | 18.7% | -67.7% (active) | -24.7% (active) | 12.7% | 92.1% | 6.67% (active) | – | 8.63% (active) | 13.3% | 4.95% (active) | 13.3% | 21.9% | 25% | – |
| COc1ccc(/C=C/C(=O)/C=C/c2cc3ccc(Cl)cc3[nH]c2=O)cc1 | 81% | 97.2% | 86.7% | 103% | 82.3% | 94.9% | 90.5% | 88.2% | 53.2% | 107% | 59.4% | 86.9% | 86.5% | 94.8% | 92% | 86.4% | 85.3% | 93.1% | – |
| O=S(=O)(NCCCNc1cc(-c2cn(-c3ccccc3)nc2-c2cccc(O)c2)ccn1)c1cccc(F)c1 | 46.4% | 57.9% | 35.6% | 26% | 44.4% | 13.1% | -55.9% (active) | 59.4% | 1.85% (active) | 37.9% | 7.26% (active) | 40.1% | 60.7% | 9.83% (active) | 45.1% | 42.3% | 66.7% | 37% | – |
| Cc1ccc(Nc2ncnc3c2sc2ncccc23)cc1 | 91.7% | 95.9% | 97.6% | 106% | 106% | 101% | 107% | 108% | 53.8% | 107% | 103% | 88.2% | 97.6% | 110% | 100% | 101% | 103% | 98.2% | 99.5% |
| CCOC(=O)CC/C(C)=N\Nc1ccc([N+](=O)[O-])cc1 | 67.9% | 77.3% | 27.1% | 89.8% | 38.8% | 72.9% | 34.7% | 88.6% | 6.98% (active) | 104% | 80.8% | 97.5% | 73.5% | 60% | 69.8% | 29.3% | 63.2% | 24.4% | – |
